Data published in PubChem BioAssay (NCI).
Compounds without any hit were thinned out: in the full panel of roughly 83,000, 20% have a hit.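 Compound tested at a single concentration for 48 hours in 96-well plates; a percent growth value below 10 was scored as active.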 Values without a mark were called inactive. Activity calls are given as the source filed them.

How the values were obtained:
Assay in all cases: NCI-60 one-dose screen, 48 h (100 = growth as untreated, 0 = no growth, -100 = all killed)
Conditions in all cases: 10 µM unless noted
HCT-15 colon = tested on: HCT-15 colon
HT29 colon = tested on: HT29 colon
SNB-75 CNS = tested on: SNB-75 CNS
SNB-19 CNS = tested on: SNB-19 CNS
U251 CNS = tested on: U251 CNS
PC-3 prostate = tested on: PC-3 prostate
SK-MEL-5 melanoma = tested on: SK-MEL-5 melanoma
UACC-62 melanoma = tested on: UACC-62 melanoma
LOX IMVI melanoma = tested on: LOX IMVI melanoma
SK-MEL-28 melanoma = tested on: SK-MEL-28 melanoma
SK-MEL-2 melanoma = tested on: SK-MEL-2 melanoma
EKVX NSCLC = tested on: EKVX NSCLC
SN12C renal = tested on: SN12C renal
UO-31 renal = tested on: UO-31 renal
TK-10 renal = tested on: TK-10 renal
ACHN renal = tested on: ACHN renal
CAKI-1 renal = tested on: CAKI-1 renal
A498 renal = tested on: A498 renal
CCRF-CEM leukemia = tested on: CCRF-CEM leukemia
MOLT-4 leukemia = tested on: MOLT-4 leukemia

SMILES | growth (HCT-15 colon) | growth (HT29 colon) | growth (SNB-75 CNS) | growth (SNB-19 CNS) | growth (U251 CNS) | growth (PC-3 prostate) | growth (SK-MEL-5 melanoma) | growth (UACC-62 melanoma) | growth (LOX IMVI melanoma) | growth (SK-MEL-28 melanoma) | growth (SK-MEL-2 melanoma) | growth (EKVX NSCLC) | growth (SN12C renal) | growth (UO-31 renal) | growth (TK-10 renal) | growth (ACHN renal) | growth (CAKI-1 renal) | growth (A498 renal) | growth (CCRF-CEM leukemia) | growth (MOLT-4 leukemia)
COc1ccc(/C=C/C(=C/c2c(O)[nH]c3cc(Br)ccc23)N=O)cc1 | 113% | 114% | 113% | 109% | 105% | 104% | 103% | 102% | 90.8% | 120% | 140% | 108% | 102% | 88.5% | 148% | 110% | 93.1% | 93.6% | 104% | 104%
Cc1cccc(C[C@H](NC(=O)Nc2ccc(Cl)cc2F)C(=O)N[C@@H]2C(=O)N3C[C@H](O)C[C@H]3C(=O)N3CCN(C)C[C@H]3C(=O)N[C@@H](C)C(=O)N3C[C@H](C)C[C@H]3C(=O)O[C@H]2C)c1 | 105% | 36% | 18.8% | 22.5% | 23.5% | 19.6% | 40.7% | 28.3% | 40.9% | 42.4% | 34.4% | 71.4% | 20.5% | 83.6% | 81.4% | 102% | 59.1% | 23.7% | 57.2% | 43.4%
COc1cc(/C=C/C(=O)/C=C/c2ccc(-n3ccnc3)cc2)ccc1O | 82.2% | 3.46% (active) | 62.3% | 76.9% | -0.424% (active) | 62.4% | 74% | 85.2% | -44% (active) | 86.7% | 106% | 97.9% | 76.6% | -25.7% (active) | 101% | 48.3% | 91.5% | 96.8% | 37.1% | 33.4%
O=C(OCc1ccc2c(Cl)cc(Cl)c(O)c2n1)N1CCN(C(=O)c2cc3cc(F)ccc3[nH]2)CC1 | 10.6% | 99.1% | 28.6% | 50.2% | 8.06% (active) | 15.8% | -33% (active) | 35.3% | 12.2% | 60.7% | 22.9% | 94.5% | 30.1% | 33.4% | 63.7% | 26.7% | 14.8% | -13.1% (active) | 13.4% | 17.3%
CCN1CCN(CC(=O)Nc2nc3ccc(NCc4ccc(Cl)cc4)cc3s2)CC1 | 0.991% (active) | 19.6% | 103% | 79.6% | 58.2% | 52.7% | -37.9% (active) | -12% (active) | 16.9% | 24.7% | 86.4% | 86.3% | 68.4% | 59.6% | 96.8% | 83.3% | 68.3% | 58.4% | 50% | 54.4%
CC1(C)CC[C@]23CC[C@]4(C)[C@H](CC[C@@H]5[C@@]6(C)C/C(=C/c7ccncc7)C(=O)C(C)(C)[C@@H]6CC[C@]54C)[C@H]2[C@H]1OC3=O | 76.5% [100 µM] | 71.5% [100 µM] | -49.9% [100 µM] (active) | 17.3% [100 µM] | 39.2% [100 µM] | 50.5% [100 µM] | 36.3% [100 µM] | 56.4% [100 µM] | 76.7% [100 µM] | 87.7% [100 µM] | 29.5% [100 µM] | 85.5% [100 µM] | 65.6% [100 µM] | 91.8% [100 µM] | 51.5% [100 µM] | 43.9% [100 µM] | 50.8% [100 µM] | 58.6% [100 µM] | 79.3% [100 µM] | 69.1% [100 µM]
COc1ccc(C=C2c3ccccc3-c3ccccc32)cc1 | 25.8% | 13.7% | 43.3% | 51.4% | 34.8% | 63.6% | 60.3% | 23.6% | 41.3% | 64.9% | 54.9% | 66.8% | 61.6% | 54.3% | 68.6% | 58.4% | 49% | 15.7% | 57.7% | 52.3%
CCCCCCCCCCCCCCNC(=O)Nc1ccc(Cl)c(Cl)c1 | 16.9% | 46.6% | 53.7% | 56.3% | 19.8% | 16.7% | 51.3% | 33.6% | 7.74% (active) | 60.9% | 14.5% | 31.9% | 20.2% | 8.71% (active) | 41.3% | 9.14% (active) | 10.8% | 96.7% | 63.7% | 103%
